The source of these data is PubChem BioAssay AID1053133 (Broad Institute, 2014).

Each structure is given as a SMILES string. Where “and” joins values, the source holds several entries; their conditions need not be identical. Equal values may be shown once. In all, about 89,000 compounds went through this assay and about 10 (0.01%) were called active. Not shown: some 10% with an inconclusive outcome. Rule as the data show it: active = activity change below about -37% (passing the limit was not always enough); inconclusive = no clear call, values can overlap the other calls; tested in A549 cells. The list is a sample of the results.

The assay is described as follows: Vaccinia orthopox stage-specific inhibition, primary screen, cell-based, single point (AID 1053133). The conditions noted are these: Vaccinia-infected cells, mCherry/Venus stage reporter fluorescence, stronger effect = lower value, concentration not given here; activity change (Venus): measured here: Venus reporter, other viral stage.
For `COc1ccc(NC(=O)Nc2ccc3c(c2)C(=O)N([C@@H](C)CO)C[C@H](C)[C@H](CN(C)S(=O)(=O)c2ccccc2)OCCCC[C@@H](C)O3)cc1`, the activity change (Venus) was -1.69% and the activity change (mCherry) is -0.413% (inactive).

On to `C[C@@H]1CN([C@H](C)CO)C(=O)c2cc(-c3ccccc3)cnc2O[C@H]1CN(C)C(=O)NC1CCCC1`, for which the activity change (Venus) is -2.73% and the activity change (mCherry) was 1.1% (inactive).

With `CCC(=O)N1CCC2(CC1)CN(Cc1cc(F)ccc1F)[C@@H](CO)c1c2c2ccc(OC)cc2n1C`, the activity change (Venus) was -2.18% and the activity change (mCherry) is 15.8% (inactive).

With `O=C(C[C@H]1CC[C@@H]2[C@H](COC[C@H](O)CN2C(=O)c2ccc3c(c2)OCO3)O1)NC1CCC1`, the activity change (Venus) is 9.5% and the activity change (mCherry) is 3.32% (inactive).

For the molecule `O=C(Nc1ccccc1F)N[C@H]1CC[C@@H](CCNS(=O)(=O)c2ccc(F)cc2)O[C@@H]1CO`, the activity change (Venus) was -12.7% and the activity change (mCherry) was -16.7% (inactive).

With `O=C(C[C@H]1C=C[C@H](NC(=O)Nc2cc(F)ccc2F)[C@H](CO)O1)Nc1ccccc1`, the activity change (Venus) was -0.0195% and the activity change (mCherry) was -4.16% (inactive).

`COc1ccc2c3c(n(C)c2c1)[C@@H](CO)N(C(=O)c1ccc(F)cc1)CC31CN(C(=O)c2ccc(F)cc2)C1`: the activity change (Venus) was -9% and the activity change (mCherry) was -10.3% (inactive).

As for `COc1cccc(-c2ccc(CC[C@H]3O[C@H]4CC[C@@H](CO)O[C@H]4C[C@@H]3NS(C)(=O)=O)cc2)c1`, the activity change (Venus) is -32% and the activity change (mCherry) is -32.8% (inactive).

In the case of `O=C(C[C@@H]1CC[C@H]2[C@@H](COC[C@H](O)CN2Cc2ccc(F)cc2)O1)N1CCc2ccccc2C1`, the activity change (Venus) is -6.62% and the activity change (mCherry) is -6.87% (inactive).

As for `CN(C)CC(=O)N1[C@H](CO)[C@@H](c2ccc(-c3cccc(C(=O)N(C)C)c3)cc2)[C@@H]1C#N`, the activity change (Venus) was -1.53% and the activity change (mCherry) was 8.67% (inactive).

For `O=C(c1ccncc1)N1C[C@H]2[C@@H](c3ccccc31)[C@H](CO)N2C(=O)Nc1ccc(F)cc1`, the activity change (Venus) worked out at 5.09% and the activity change (mCherry) is 11% (inactive).

Take `COCC(=O)Nc1ccc2c(c1)C(=O)N(C)[C@@H]1CC[C@H](CC(=O)NCC3CC3)O[C@H]1CO2`: the activity change (Venus) is 3.16% and the activity change (mCherry) was 15.4% (inactive).

Turning to `O=C(c1ccncc1)N1C[C@H]2[C@@H](c3ccccc31)[C@H](CO)N2C(=O)c1ccccn1`, the activity change (Venus) worked out at 2.97% and the activity change (mCherry) is 10.6% (inactive).

In the case of `COc1ccc2c3c([nH]c2c1)[C@@H](CO)N(Cc1ccccc1F)CC31CN(C(=O)C2CC2)C1`, the activity change (Venus) came to 19.6% and the activity change (mCherry) is 12.9% (inactive).

For `CCCN(C)C[C@@H]1Oc2ncc(-c3cccc(C(=O)N(C)C)c3)cc2C(=O)N([C@H](C)CO)C[C@@H]1C`, the activity change (Venus) worked out at 1.46% and the activity change (mCherry) was 23.1% (inactive).

Regarding `C[C@@H]1CN([C@@H](C)CO)S(=O)(=O)c2ccc(-c3ccc(F)cc3)cc2O[C@@H]1CN(C)CC1CC1`, the activity change (Venus) was -14.3% and the activity change (mCherry) is -33.2% (inactive).

For the molecule `Cn1cnc(S(=O)(=O)N2C[C@@H]3N[C@H](C2)C3c2ccc(/C=C/c3ccccc3)cc2)c1` (some centres undefined), the activity change (Venus) was 2.7% and -14.5%; the activity change (mCherry) was 7.98% (inactive) and -24.7% (inactive).

For the molecule `C[C@H](CO)N1C[C@H](C)[C@@H](CN(C)C(=O)Cc2ccncc2)Oc2ncc(C3=CCCCC3)cc2C1=O`, the activity change (Venus) is -16% and the activity change (mCherry) was -18.8% (inactive).

`CCC(=O)N1CC2(C1)[C@H](c1ccccc1)[C@@H](CO)N2C(=O)c1ccccc1`: the activity change (Venus) was -1.49% and the activity change (mCherry) was -4.89% (inactive).

Turning to `COc1ccc(-c2ccc3n(c2=O)C[C@@H]2[C@@H](CO)[C@H](C(=O)Nc4ccccc4)[C@H]3N2C)cc1`, the activity change (Venus) is 4.65% and the activity change (mCherry) was -0.0885% (inactive).

Turning to `CO[C@H]1CN(C)C(=O)c2ccc(NC(=O)c3ccno3)cc2OC[C@@H](C)N(S(C)(=O)=O)C[C@H]1C`, the activity change (Venus) is 16.7% and the activity change (mCherry) was 24.5% (inactive).

For `Cc1ccc(F)cc1S(=O)(=O)N[C@@H]1CCN(Cc2ccc(-c3ccccc3)cc2)C1`, the activity change (Venus) is -24.3% and the activity change (mCherry) is -23.2% (inactive).

For the molecule `C[C@@H](NC(=O)C[C@H]1C[C@@H]2c3cc(NC(=O)Nc4ccccc4F)ccc3O[C@@H]2[C@H](CO)O1)c1ccccc1`, the activity change (Venus) turned out to be 0.165% and the activity change (mCherry) was 4.14% (inactive).

Consider `O=C(C[C@@H]1C[C@H]2c3cc(NC(=O)NC4CCCCC4)ccc3O[C@H]2[C@H](CO)O1)NCc1ccncc1`, for which the activity change (Venus) is 10.9% and the activity change (mCherry) is -4.22% (inactive).

For the molecule `COc1ccccc1NC(=O)N(C)C[C@H]1Oc2cc(Br)ccc2S(=O)(=O)N([C@H](C)CO)C[C@@H]1C`, the activity change (Venus) was -7.91% and 3.04%; the activity change (mCherry) was -12.3% (inactive) and -2.64% (inactive).

For `O=C(C[C@@H]1CC[C@@H]2[C@H](COC[C@H](O)CN2C(=O)C2CC2)O1)NCc1ccncc1`, the activity change (Venus) was -2.42% and the activity change (mCherry) is 0.733% (inactive).

With `COCC#Cc1ccc2c(c1)O[C@@H](CN(C)C(=O)Nc1ccccc1F)[C@H](C)CN([C@H](C)CO)S2(=O)=O`, the activity change (Venus) turned out to be 11.6% and the activity change (mCherry) was 9.91% (inactive).

Regarding `CN1C(=O)c2cc(NC(=O)c3ccccc3)ccc2OC[C@H]2O[C@@H](CC(=O)O)CC[C@@H]21`, the activity change (Venus) amounted to 4.29% and the activity change (mCherry) is 9.5% (inactive).

For `O=C(c1ccccn1)N1CC2(C1)[C@H](c1ccccc1)[C@H](CO)N2C(=O)C1CCCC1`, the activity change (Venus) is -9.04% and the activity change (mCherry) is -13.9% (inactive).

Regarding `Cc1noc(C)c1NC(=O)N[C@@H]1CC[C@H](CC(=O)Nc2ccccc2)O[C@H]1CO`, the activity change (Venus) was 10.3% and the activity change (mCherry) is 4.56% (inactive).

With `COc1ccc2c3c([nH]c2c1)[C@@H](CO)N(C(=O)c1cccc(F)c1)CC31CN(C(C)=O)C1`, the activity change (Venus) is -6.3% and the activity change (mCherry) was 16.8% (inactive).

Turning to `CCC(=O)Nc1ccc2c(c1)OC[C@@H](C)N(Cc1ccccn1)C[C@H](C)[C@@H](OC)CN(C)C2=O`, the activity change (Venus) amounted to 5.46% and the activity change (mCherry) was 6.05% (inactive).

Regarding `C[C@@H]1CN([C@H](C)CO)S(=O)(=O)c2ccc(C#CCC3CCCC3)cc2O[C@H]1CN(C)Cc1ccc(C(=O)O)cc1`, the activity change (Venus) was -4.35% and the activity change (mCherry) was 11.2% (inactive).

Take `O=C(C[C@H]1CC[C@@H]2[C@H](COC[C@@H](O)CN2CC2CC2)O1)NCC1CC1`: the activity change (Venus) came out at 15.8% and the activity change (mCherry) is 11.7% (inactive).

On to `C[C@H](CO)N1C[C@H](C)[C@@H](CN(C)C(=O)Nc2ccc3c(c2)OCO3)OCCCC[C@H](C)Oc2ccc(NS(=O)(=O)c3cn(C)cn3)cc2C1=O`, for which the activity change (Venus) worked out at 3.74% and the activity change (mCherry) was 11.2% (inactive).

For `CO[C@H]1CN(C)C(=O)c2ccc(NC(=O)c3cc(C)on3)cc2OC[C@@H](C)NC[C@@H]1C`, the activity change (Venus) came to 4.97% and the activity change (mCherry) is 2.62% (inactive).

Turning to `CCCc1cn(CC[C@H]2CC[C@@H](NS(=O)(=O)c3ccccc3Cl)[C@@H](CO)O2)nn1`, the activity change (Venus) stood at 1.1% and the activity change (mCherry) is 5.97% (inactive).
